The values below come from PubChem BioAssay (EPA / NIEHS).

Read-out in test [1]: TIMP metallopeptidase inhibitor 1 (TIMP1), TIMP1 (gene 7076)
Kind of test: BSK_hDFCGF_TIMP1: BioMAP Diversity Plus: hDFCGF Assay for TIMP metallopeptidase inhibitor 1 (TIMP1) Biomarker Activity (AID 2283062). Particulars: primary human foreskin fibroblasts; actives raise or lower the signal. An outline of the steps:
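Fibroblasts from human foreskin are treated with test chemical and harvested at 24 h. TIMP-1 is quantified by ELISA, and gain or loss of signal is scored against DMSO.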

Read-out in test [2]: Monokine induced gamma interferon (MIG), CXCL9 (gene 4283)
The test can be described thus: BSK_hDFCGF_MIG: BioMAP Diversity Plus: hDFCGF Assay for Monokine induced gamma interferon (MIG) Biomarker Activity (AID 2283063). To be noted: primary human foreskin fibroblasts; actives raise or lower the signal. In outline:
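MIG signal, determined by ELISA, reflects 24 h chemical exposure of human skin primary fibroblasts. DMSO serves as negative control and baseline.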

Read-out in test [3]: Matrix Metallopeptidase 1 (MMP1), MMP1 (gene 4312)
The test can be described thus: BSK_hDFCGF_MMP1: BioMAP Diversity Plus: hDFCGF Assay for Matrix Metallopeptidase 1 (MMP1) Biomarker Activity (AID 2283064). To be noted: primary human foreskin fibroblasts; actives raise or lower the signal. In outline: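 ELISA read-out of MMP1 from human foreskin fibroblasts (primary skin cells), 24 h post-dose. Gain or loss of signal was fitted bidirectionally versus DMSO negative control; cytotoxicity was checked by SRB in parallel cultures.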

Read-out in test [4]: Vascular cell adhesion molecule 1 (VCAM1), VCAM1 (gene 7412)
The test can be described thus: BSK_hDFCGF_VCAM1: BioMAP Diversity Plus: hDFCGF Assay for Vascular cell adhesion molecule 1 (VCAM1) Biomarker Activity (AID 2283065).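 For AC50: VCAM-1 protein level quantified by ELISA after 24 h chemical exposure.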 To be noted: primary human foreskin fibroblasts; actives raise or lower the signal. An outline of the steps:
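Cells are dosed, cultured for 24 h, then VCAM-1 is quantified by ELISA; signal increases and decreases are both fitted relative to DMSO.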

Read-out in test [5]: Plasminogen activator inhibitor-1 (PAI1), SERPINE1 (gene 5054)
Kind of test: BSK_hDFCGF_PAI1: BioMAP Diversity Plus: hDFCGF Assay for Plasminogen activator inhibitor-1 (PAI1) Biomarker Activity (AID 2283066). Particulars: primary human foreskin fibroblasts; actives raise or lower the signal. In outline: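 ELISA readout of PAI-1 from primary human skin fibroblast cultures, 24 h after compound addition. Gain or loss of signal was fitted bidirectionally against DMSO baseline.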

Read-out in test [6]: Intercellular Adhesion Molecule 1 (ICAM1), ICAM1 (gene 3383)
Kind of test: BSK_KF3CT_ICAM1: BioMAP Diversity Plus: KF3CT Assay for Intercellular Adhesion Molecule 1 (ICAM1) Biomarker Activity (AID 2283067). To be noted: primary human keratinocytes with fibroblasts; actives raise or lower the signal. An outline of the steps: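 Dose the keratinocyte/fibroblast co-culture, wait 24 h, measure ICAM-1 by ELISA, then fit increases or decreases against DMSO. Cytotoxicity is checked in parallel cultures by SRB total-protein staining.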

Read-out in test [7]: Interferon-gamma inducible Protein 10 (IP10), CXCL10 (gene 3627)
Kind of test: BSK_KF3CT_IP10: BioMAP Diversity Plus: KF3CT Assay for Interferon-gamma inducible Protein 10 (IP10) Biomarker Activity (AID 2283068). To be noted: primary human keratinocytes with fibroblasts; actives raise or lower the signal. In outline: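 Signal is secreted/surface IP-10 by ELISA in a human primary skin co-culture of keratinocytes and foreskin fibroblasts, taken 24 h post-dosing; DMSO served as negative control.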

Read-out in test [8]: Interleukin-1 alpha (IL1a), IL1A (gene 3552)
The test can be described thus: BSK_KF3CT_IL1a: BioMAP Diversity Plus: KF3CT Assay for Interleukin-1 alpha (IL1a) Biomarker Activity (AID 2283070). To be noted: primary human keratinocytes with fibroblasts; actives raise or lower the signal. An outline of the steps: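 Primary skin co-culture (keratinocytes, foreskin fibroblasts), 24 h exposure; ELISA for IL-1a; bidirectional curve fit vs DMSO.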

Read-out in test [9]: TIMP metallopeptidase inhibitor 2 (TIMP2), TIMP2 (gene 7077)
Kind of test: BSK_KF3CT_TIMP2: BioMAP Diversity Plus: KF3CT Assay for TIMP metallopeptidase inhibitor 2 (TIMP2) Biomarker Activity (AID 2283071). Particulars: primary human keratinocytes with fibroblasts; actives raise or lower the signal. An outline of the steps:
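ELISA readout of TIMP-2 in keratinocyte plus foreskin fibroblast co-cultures (human skin primary cells), 24 h post-dose. Gain or loss of signal fitted relative to DMSO.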

Read-out in test [10]: Transforming growth factor beta 1 (TGFb1), TGFB1 (gene 7040)
The test can be described thus: BSK_KF3CT_TGFb1: BioMAP Diversity Plus: KF3CT Assay for Transforming growth factor beta 1 (TGFb1) Biomarker Activity (AID 2283072). To be noted: primary human keratinocytes with fibroblasts; actives raise or lower the signal. An outline of the steps: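 Read-out: ELISA for TGF-b1 in keratinocyte/foreskin fibroblast human skin co-culture, 24 h after dosing; bidirectional curve fit vs DMSO baseline; gain or loss of signal scored.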

Read-out in test [11]: C-C motif chemokine 2 (Homo sapiens) (UniProt P13500)
The test can be described thus: BSK_KF3CT_MCP1: BioMAP Diversity Plus: KF3CT Assay for Monocyte Chemoattractant Protein 1 (MCP1/CCL2) Biomarker Activity (AID 2283073). To be noted: primary human keratinocytes with fibroblasts; actives raise or lower the signal. In outline: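 Keratinocytes and foreskin fibroblasts were co-cultured, dosed with chemical, and sampled 24 h later. MCP-1 was quantified by ELISA, and the endpoint was analyzed with bidirectional fitting using DMSO as negative control.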

Read-out in test [12]: Matrix Metallopeptidase 9 (MMP9), MMP9 (gene 4318)
Kind of test: BSK_KF3CT_MMP9: BioMAP Diversity Plus: KF3CT Assay for Matrix Metallopeptidase 9 (MMP9) Biomarker Activity (AID 2283074).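 For AC50: MMP9 protein level quantified by ELISA in the co-culture.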 Particulars: primary human keratinocytes with fibroblasts; actives raise or lower the signal. An outline of the steps:
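ELISA read-out of MMP-9 at 24 h post-dosing in a co-culture of human skin keratinocytes and foreskin fibroblasts. Gain or loss of signal was fitted in both directions against DMSO.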

Read-out in test [13]: urokinase plasminogen activator (uPA), PLAU (gene 5328)
Kind of test: BSK_KF3CT_uPA: BioMAP Diversity Plus: KF3CT Assay for urokinase plasminogen activator (uPA) Biomarker Activity (AID 2283075). Particulars: primary human keratinocytes with fibroblasts; actives raise or lower the signal. An outline of the steps:
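Skin co-culture (keratinocytes + foreskin fibroblasts), human primary; 24 h post-dose; uPA by ELISA; gain/loss fit vs DMSO baseline.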

Read-out in test [14]: CD40, CD40 (gene 958)
Kind of test: BSK_LPS_CD40: BioMAP Diversity Plus: LPS Assay for CD40 Biomarker Activity (AID 2283076). Particulars: primary human HUVEC with PBMC; actives raise or lower the signal. In outline: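 CD40 signal, measured by ELISA, is fitted in both directions relative to DMSO vehicle. The system is an LPS-driven human vascular primary co-culture of endothelial cells and PBMC, sampled 24 h after compound addition.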

Read-out in test [15]: E-selectin (Homo sapiens) (UniProt P16581)
The test can be described thus: BSK_LPS_Eselectin: BioMAP Diversity Plus: LPS Assay for Eselectin Biomarker Activity (AID 2283077). To be noted: primary human HUVEC with PBMC; actives raise or lower the signal. An outline of the steps:
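Signal of E-selectin, detected by ELISA, served as the endpoint; cells were umbilical vein endothelium with PBMC, read 24 h after treatment. DMSO defined baseline, and both increases and decreases were fitted.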

Test [16] in a line: BSK_LPS_SRB: Viability Assessment in the BioMAP Diversity Plus: LPS Assay (AID 2283079).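 Note: total protein by sulforhodamine B absorbance as a cytotoxicity measure; measured one day after compound addition.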 Particulars: primary human HUVEC with PBMC. In outline:
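Overt cytotoxicity was gauged by sulforhodamine B total-protein staining in a primary human vascular endothelial and mononuclear cell co-culture 24 h post-dosing. Activity was fitted in both directions relative to DMSO.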

Read-out in test [17]: Interleukin-1 alpha (IL1a), IL1A (gene 3552)
The test can be described thus: BSK_LPS_IL1a: BioMAP Diversity Plus: LPS Assay for Interleukin-1 alpha (IL1a) Biomarker Activity (AID 2283080). Particulars: primary human HUVEC with PBMC; actives raise or lower the signal. In outline: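 Measured: IL-1 alpha via ELISA at 24 h in LPS-activated human umbilical vein endothelium–PBMC co-culture. Baseline: DMSO, bidirectional fitting.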

Read-out in test [18]: Monocyte Chemoattractant Protein-1 (MCP1), CCL2 (gene 6347)
The test can be described thus: BSK_LPS_MCP1: BioMAP Diversity Plus: LPS Assay for Monocyte Chemoattractant Protein-1 (MCP1) Biomarker Activity (AID 2283081). Particulars: primary human HUVEC with PBMC; actives raise or lower the signal. An outline of the steps:
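LPS-stimulated HUVEC/PBMC co-culture; chemical, 24 h; MCP-1 by ELISA; bidirectional fit vs DMSO; cytotoxicity via SRB (0.1% stain, 10% TCA fix, 560 nm) in parallel wells.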

Test [19] is described as follows: BSK_KF3CT_SRB: Viability Assessment in the BioMAP Diversity Plus: KF3CT Assay (AID 2283069). To be noted: primary human keratinocytes with fibroblasts. In outline:
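SRB read-out at 560 nm (0.1% stain, TCA-fixed cells) gauges overt cytotoxicity in a human skin keratinocyte–fibroblast co-culture 24 h post-dosing. Signal change was fitted bidirectionally relative to DMSO control.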

Read-out in test [20]: Interleukin-8 (IL8), CXCL8 (gene 3576)
The test can be described thus: BSK_LPS_IL8: BioMAP Diversity Plus: LPS Assay for Interleukin-8 (IL8) Biomarker Activity (AID 2283078). Particulars: primary human HUVEC with PBMC; actives raise or lower the signal. An outline of the steps:
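Endothelial cells and PBMC from human donors are co-cultured, treated with chemicals and LPS, then assayed for IL-8 by ELISA after 24 h. Parallel SRB staining (0.1% SRB after 10% TCA fixation, 560 nm) flags cytotoxicity.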

Molecules are shown by their SMILES. Several values for one entry are separate records, joined by “and”; a condition that tells them apart may be missing. Equal entries are not always repeated. Some structures have more than one record in an assay (separate samples or runs), and their calls can disagree. Activity calls are given as the source filed them. Rule for the calls: active = hit-call score of the fitted dose curve at least 0.9, where 1 is the maximum; inactive = score below 0.9.

In general, AC50 refers to the concentration giving half of the maximal activity seen.

E-selectin (Homo sapiens), sequence (P16581 whole entry, looked up): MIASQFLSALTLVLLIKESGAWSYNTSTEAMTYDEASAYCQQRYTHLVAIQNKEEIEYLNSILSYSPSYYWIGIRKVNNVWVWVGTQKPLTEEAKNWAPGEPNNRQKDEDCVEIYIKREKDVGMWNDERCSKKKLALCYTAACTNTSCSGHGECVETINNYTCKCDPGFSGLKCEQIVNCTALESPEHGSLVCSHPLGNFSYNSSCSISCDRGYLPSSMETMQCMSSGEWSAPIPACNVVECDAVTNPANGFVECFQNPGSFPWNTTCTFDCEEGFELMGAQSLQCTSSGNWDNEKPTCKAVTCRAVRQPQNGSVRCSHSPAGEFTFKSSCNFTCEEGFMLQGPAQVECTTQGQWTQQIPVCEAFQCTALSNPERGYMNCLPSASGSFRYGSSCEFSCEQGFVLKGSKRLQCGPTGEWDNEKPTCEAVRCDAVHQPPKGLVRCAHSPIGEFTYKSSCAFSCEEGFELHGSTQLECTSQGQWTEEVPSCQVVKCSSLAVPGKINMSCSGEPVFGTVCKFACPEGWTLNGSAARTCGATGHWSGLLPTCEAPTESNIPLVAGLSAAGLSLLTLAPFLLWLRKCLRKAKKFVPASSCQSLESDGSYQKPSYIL

Turning to `CC(C)(O)C(=O)Nc1ccc([N+](=O)[O-])c(C(F)(F)F)c1`, the outcome in test [1], in [2], in [3], in test [4], in test [5] and in test [6] was inactive. Further, the result in [7], in test [8], in [9], in test [10], in test [11] and in test [12] was inactive. The outcome in test [13], in test [14], in test [15], in test [16], in test [17] and in test [18] was inactive.

As to `Clc1ccc(Cl)cc1`, the result in test [1], in [2], in test [3], in [4], in [5] and in [6] was inactive. In addition, the result in test [7], in test [19], in [8], in [9], in [10] and in test [11] was inactive. For the same compound, the outcome in [12], in [13], in test [15], in test [20], in test [16] and in test [17] was inactive.

With `N#Cc1ccc(N(CC(N)=O)CC(F)(F)F)cc1C(F)(F)F`, the result in test [1], in test [3], in test [4], in [5], in [6] and in test [7] was inactive. Besides, the result in [19], in [8], in test [9], in test [10], in test [11] and in [12] was inactive. Further, the result in [13], in test [14], in [15], in test [20], in test [16] and in test [17] was inactive.

`O=C(O)C(F)(F)C(F)(F)C(F)(F)C(F)(F)C(F)(F)C(F)(F)C(F)(F)C(F)(F)F`: the result in [1], in test [3], in [4], in [5], in test [6] and in [19] was inactive. Also, the outcome in [8], in test [9], in [10], in test [11], in [13] and in test [15] was inactive. Moreover, the result in test [20], in [16] and in [17] was inactive. In addition, the AC50 in [4] was 48.5 µM (active); in [7] it was 30.2 µM (active) and 54.7 µM (active) and 47.3 µM (active); in test [8], 7.86 µM (active) and 30 µM (active); in [11], 17.7 µM (active) and 24.9 µM (active); in [12], 33.2 µM (active) and 35.9 µM (active) and 30 µM (active); in test [20] it was 7.33 µM (active) and 50.3 µM (active). Further, the concentration at half-maximal activity (AC50) was 53.5 µM (active) and 55 µM (active) in test [16]; 44.1 µM (active) in test [17].

Regarding `CCCCCCCCOC(=O)c1ccccc1C(=O)OCCCCCCCC`, the result in [1], in [2], in test [3], in test [4], in test [5] and in test [6] was inactive. The outcome in test [7], in test [8], in test [9], in [10], in test [11] and in test [12] was inactive. Besides, the outcome in [13], in [14], in test [15], in test [20], in test [16] and in test [17] was inactive.

For the compound `C[C@]12CCC(=O)C=C1CC[C@@H]1[C@@H]2CC[C@@]2(C)[C@H]1CC[C@]2(C)O`, the outcome in test [1], in test [2], in test [3], in [4], in test [5] and in [6] was inactive. Moreover, the outcome in test [7], in test [8], in test [9], in [10], in test [11] and in test [12] was inactive. For the same compound, the outcome in [13], in [14], in test [15], in test [20], in [16] and in test [17] was inactive. The result in [18] was inactive.
